An excerpt weighted towards active compounds, which were near 2.3% of everything screened.
Nrf2 block: Nrf2 qHTS screen for inhibitors; Potency, µM (top dose mostly 46 µM), for the others: at the top dose activity change, negative = inhibition, usual class: inhibitors; 360,000 tested, 2.1% active; AID 504444, 2011; A549 ARE-Fluc reporter, luciferase luminescence, 18-24 h; note: potency is the fitted concentration of half-maximal effect; % is set by controls: 0 for no effect and ±100 for the full control effect; nearly all actives have a fitted effect of over 60% in size
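A549 ARE_Fluc cells (5000/well, 5% FBS OPTI-MEM) pre-incubated 2 h, then treated with compounds 18-24 h at 37C/5% CO2 in concentration-response. CellTiter-Fluor viability read first; BugLite luciferase luminescence after 15 min at room temperature gives Nrf2 activity.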
Nrf2 ARE act: qHTS of Nrf2 Activators; AREc32 ARE-luciferase reporter (MCF7-derived line), luminescence, 24 h; Potency, µM (titrated, usually from 46.1 µM), for the others: at the top dose activation, actives largely listed as activators; 410,000 tested, 0.31% active; AID 624171, 2012; note: potency is the fitted concentration of half-maximal effect; % of control where 0% means no effect; nearly all actives have a fitted effect of over 65% in size
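ARE-driven firefly luciferase activity in AREc32 cells measured after a 24 hr compound exposure at 37 deg C, using Steady-Glo reagent and a 30 min room-temperature hold.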
A549 viability: Nrf2 qHTS screen for inhibitors: counterscreen for cytotoxicity; A549 ARE-Fluc cells, CellTiter-Fluor viability, 18-24 h; Potency, µM (series often up to 46 µM), for inactives: at the top dose activity change, negative = cytotoxicity, hits mostly inhibitors; 390,000 tested, 0.16% active; AID 504648, 2011; note: potency is the fitted concentration of half-maximal effect; % is set by controls: 0 for no effect and ±100 for the full control effect
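A549 ARE_Fluc cells in 5% FBS OPTI-MEM were exposed to compounds in concentration-response for 18-24 h at 37 deg C. Viability was read by CellTiter-Fluor fluorescence (Ex 405/Em 525) after 30 min, before the luciferase read.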
IL-2 act: qHTS of IL-2 Activators | IL-2 activation reporter assay, cell-based qHTS; stimulated with anti-CD3/CD4/CD28 beads; in transgenic mouse T cells | activation, % (series mostly up to about 46 µM) | 360,000 tested, 0.065% active | AID 652025, 2013; in the data active = activation above about 50%; inconclusive = mostly about 30% to 49%; note: 0% is about no effect
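Using fluorescent plate cytometry, EGFP and DsRed are detected in transgenic mouse T cells stimulated 18 h at 37 degrees C with antibody-coated beads after 60 min compound pretreatment.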
* marks the source's active call; other numbers are inactive results; ? = inconclusive; . = not tested or not shown; [ ] = another dose, or the depositor's remark. Unless noted, calls come from the whole dose curve; as a rule, active = well fitted curve in the direction sought with a large enough effect; inconclusive = small, poorly fitted or top-dose-only effect, or another doubt; inactive = no such curve, though single readings can be large; an effect the other way counts as inactive or inconclusive.

SMILES	Nrf2 block	Nrf2 ARE act	A549 viability	IL-2 act
CCCC(=O)N/C(N)=N/c1nc(C)c2cc(C)ccc2n1	?	0%	-20%	-1
O=C1CNC(=S)N1Cc1ccc(F)cc1	8%	1%	1%	1
Cc1ccc(Oc2cc([N+](=O)[O-])cc3c2C(=O)Nc2ccccc2O3)cc1	15µM*	10%	-8%	72*
O=C(CCn1ccc2cc(S(=O)(=O)N3CCCC3)ccc21)NCc1ccccc1Br	13%	0%	7%	.
O=C(Nc1cc2c(cc1Br)OCCO2)c1cccs1	?	13µM*	-9%	13
Cc1cccc(NC(=O)CSc2nc3ccc(N4C(=O)c5ccccc5C4=O)cc3s2)c1C	21µM*	0%	?	-2
CN1/C(=C\C(=O)c2cncc(Br)c2)C(C)(C)c2ccccc21	23µM*	1%	-11%	-2
C/C(=N\Nc1cc(C(F)(F)F)ccc1Cl)c1ccccc1O	3%	11µM*	14%	0
CCC(=O)NC(c1cccs1)c1ccc2cccnc2c1O (stereo not given)	?	-1%	-8%	-3
Cc1ccc(C(C)C)c(OCC(=O)Nc2cc(-c3nc4ccccc4[nH]3)ccc2C)c1	6.5µM*	0%	9.2µM*	.
CCOC(=O)C1=C(c2ccccc2)NC(SCC(=O)Nc2ccccc2C)=C(C#N)C1c1ccco1 (stereo not given)	?	1%	.	-2
CCn1nc(C)c2c(-c3ccccc3)cc(=O)n(C(C)C(=O)NCCc3ccc(Cl)cc3)c21 (stereo not given)	-35%	0%	-12%	.
O=C(CNCc1ccccc1Cl)Nc1cc(S(=O)(=O)N2CCOCC2)ccc1Cl	16µM*	8%	-13%	-1
Cc1ccc(S(=O)(=O)NCCC2=CCCCC2)cc1C(N)=O	10µM*	-1%	-5%	-3
O=C(O)Cc1cc(F)c(S(=O)(=O)N2CCN(S(=O)(=O)c3ccc4c(c3)OCCO4)CC2)cc1F	-7%	.	-1%	.
COc1cc2c(cc1OC)CN(c1ccc(-c3ccccc3OC)nn1)CC2	18µM*	4%	-5%	5
Cc1ccc(Cn2cc(S(=O)(=O)c3cccc(Cl)c3)c(=O)c3cc(F)c(N4CCCCC4)cc32)cc1	26%	0%	-4%	.
O=c1[nH]c(C2CCN(S(=O)(=O)c3ccc(C(F)(F)F)cc3)CC2)nc2c1nnn2Cc1cccc(F)c1	?	0%	-15%	2
CN(C)c1cc[n+](CC(=O)c2ccc(OC(F)F)cc2)cc1	21µM*	0%	-6%	3
Clc1ccccc1/C=N/NC1=Nc2cccc3cccc1c23	?	17%	?	244*
Cc1ccc(-c2nnn(CC(=O)N(Cc3cccs3)C(C(=O)NC3CCCC3)c3ccncc3)n2)cc1 (stereo not given)	6.5µM*	5%	-17%	-3
O=C(Nc1ccccc1-c1nc2ccccc2[nH]1)c1ccc(S(=O)(=O)N2CCCCC2)cc1	?	-1%	?	-1
O=C(Nc1ccccc1)C1=C[C@@H](c2csc3ccccc23)C[C@@H](OCc2ccc(CO)cc2)O1	16µM*	5%	-1%	-1
Cc1cccc(CNC(=O)c2ccc(-c3nc(CS(=O)(=O)c4ccccc4)c(C)o3)cc2)c1	?	1%	6%	.
Cc1cc(C)c(C#N)c(OCC(=O)c2ccc(Br)cc2)n1	3%	6.3µM*	-3%	1
SMILES	Nrf2 block	Nrf2 ARE act	A549 viability	IL-2 act
Cc1cc2c(s1)c1cnn(Cc3c(F)ccc(F)c3F)c(=O)c1n2C	28%	.	4%	.
CCCN1CNc2c(c(=O)[nH]c(=S)n2CCc2ccc(Cl)cc2Cl)C1	4%	.	15%	.
Cc1cccc(-c2nc3cc([N+](=O)[O-])ccc3o2)c1	?	10µM*	-11%	-1
COc1cc(Cl)c(C)cc1NC(=O)CSCc1nc(-c2ccc(OC)c(OC)c2)no1	-15%	4%	-1%	.
COc1ccc(-c2csc(NC(=O)c3cccc(S(=O)(=O)N4CCN(C)CC4)c3)n2)cc1	15µM*	2%	-13%	0
COc1cc2c[n+](C)c3c4ccccc4ccc3c2cc1OC	16µM*	3%	-7%	0
O=C(Nc1cccc(Cl)c1Cl)c1cc2nc(-c3ccc4c(c3)OCO4)cc(C(F)(F)F)n2n1	-6%	-1%	-2%	.
Cc1ccc(C)c(N2CCN(C(=O)c3cc(S(=O)(=O)N4CCCC4)c[nH]3)CC2)c1	15%	4%	6%	.
COc1ccc(CCNC(=O)c2cc3c(s2)-c2c(C)cccc2OC3)c(OC)c1	21µM*	1%	-6%	.
CC(C)COc1ccc(C(=O)N2CCC(c3nc4ccccc4s3)CC2)cc1	-16%	5%	4%	.
CCOc1ccc(S(=O)(=O)N(CC(=O)NCCSc2ccccc2)c2ccccc2)cc1	6%	-1%	5%	.
Clc1nnc(N2CCCCC2)c2ccccc12	16µM*	0%	1%	0
COc1ccc(NC(=S)N2C3CCC2CC(NC(=O)NC24CC5CC(CC(C5)C2)C4)C3)c(OC)c1 (stereo not given)	-2%	3%	4%	1
CCN(CC)S(=O)(=O)c1ccc(C)c(NC(=S)Nc2cccc(S(=O)(=O)N3CCCCCC3)c2)c1	23µM*	0%	-5%	-5
CCC(=O)Nc1nc(C)c(-c2csc(Nc3ccc(C(=O)O)cc3)n2)s1	16%	-1%	-1%	-1
CS(=O)(=O)n1nc(OC(=O)c2cccc3ccccc23)cc1N	-6%	14µM*	-6%	0
O=C1CCc2cc(Cl)c(S(=O)(=O)Nc3ccc(Cl)c(Cl)c3)cc2N1	0%	.	13%	.
O=C(C[n+]1ccncc1)c1ccccc1	-1%	2%	0%	1
Cc1cc(C)cc(NC(=O)CSc2nc(=O)n(Cc3ccccn3)c3c2CCC3)c1	.	1%	-1%	.
Cc1cc2c(s1)c1cnn(Cc3cccc(Cn4ncc5c6sc(C)cc6n(C)c5c4=O)c3F)c(=O)c1n2C	-3%	.	1%	.
CCOC(=O)SC1=N/C(=C\c2ccc(N(C)C)cc2)C(=O)S1	27%	5%	7%	0
CC(=O)N(Cc1ccc(F)cc1)C1=C(NCCc2ccccc2)C(=O)c2ccccc2C1=O	21µM*	-1%	23µM*	-2
CCSc1ccc2cc(OC)ccc2[n+]1CC	16µM*	0%	-24%	-1
Cc1cccc(N2CCN(C(=O)C3CCN(S(=O)(=O)N4CCOCC4)CC3)CC2)c1C	21µM*	4%	2%	0
Cn1c(CN2CCCCC2)nc2cc(NC(=O)c3ccccc3Cl)ccc21	4%	-1%	4%	0
CC(C)(C)OC(=O)N1CCC(C(=O)Nc2cccc(C(=O)NCCCc3ccccc3)c2)CC1	23µM*	5%	-6%	-1
CN(Cc1ccccc1)C(=O)c1ccc(CSc2nc3cccnc3n2Cc2ccccc2)cc1	21µM*	-5%	?	.
CN(Cc1cnc2nc(N)nc(N)c2n1)c1ccc(C(=O)NC(CCC(=O)O)C(=O)O)cc1C(F)(F)F (stereo not given)	?	1%	-19%	0
